A number with no mark means an inactive call. Inconclusive results are not listed. The source made the active and inactive calls. Unless noted, the call rests on the fitted dose curve; in most records, active means well fitted curve in the direction sought with a large enough effect in the repeat runs; inconclusive means weak or mixed curves; inactive means no such curve, though single readings can be large; an effect the other way counts as inactive or inconclusive.

The text below walks through data of PubChem BioAssay (Tox21).

Test [1] addresses Estrogen receptor beta (Homo sapiens) (UniProt Q92731). The test is described as follows: qHTS assay to identify small molecule antagonists of the estrogen receptor beta (ER-beta) signaling pathway (AID 1259378; active means well fitted inhibition curve with a large enough effect in the signal ratio in the repeat runs, not every such curve was filed as active; the % refers to the signal ratio; further: potency means the concentration at half of the fitted maximal effect). The settings on record: ER-beta-UAS-bla HEK293T, beta-lactamase FRET ratio, 16 h; series mostly up to 92.4 µM. Put shortly:
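ER-beta-UAS-bla HEK293T (GripTite) cells in 2% charcoal-stripped FBS medium were preincubated 6 hr at 37C, dosed with compound, then stimulated with 1 nM E2 (final) for 16 hr; beta-lactamase reporter read by B/G FRET fluorescence after 2 hr substrate loading.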

Test [2] is described as follows: qHTS assay to identify small molecule agonists of the androgen receptor (AR) signaling pathway in the presence of an antagonist - cell viability counter screen (AID 1259379). Further: nearly all actives have a fitted effect of over 25% in size. Further: potency means the concentration at half of the fitted maximal effect. The settings on record: MDA-kb2 viability, CellTiter-Fluor, 16 h; series mostly up to 92.4 µM. Put shortly:
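Viability counter screen: CellTiter-Fluor fluorescence, measured in the same wells as the luciferase read-out. MDA-kb2 cells, 3,000/well, with nilutamide at 3.0uM final and compounds at 15 concentrations, 16 hr at 37C, 0% CO2.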

Test [3] can be described thus: qHTS assay to identify small molecule agonists of the estrogen receptor beta (ER-beta) signaling pathway - cell viability counter screen (AID 1259380). Further: nearly all actives have a fitted effect of over 30% in size. Further: potency means the concentration at half of the fitted maximal effect. The settings on record: ER-beta-bla HEK293T viability, CellTiter-Glo luminescence, 16 h; series mostly up to 92.4 µM. A digest of the protocol:
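Luminescence read-out (CellTiter-Glo, 30 min, room temp) taken in the same wells as the beta-lactamase reporter assay; ER-beta-UAS-bla HEK293T cells exposed to DMSO-dissolved compounds for 16 hr at 37C in 2% charcoal-stripped FBS medium.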
A general note: In qHTS, concentration-response curves come from the screen itself.

The nature of test [4]: qHTS assay to identify small molecule antagonists of the estrogen receptor beta (ER-beta) signaling pathway - cell viability counter screen (AID 1259382). Further: nearly all actives have a fitted effect of over 55% in size. Further: potency means the concentration at half of the fitted maximal effect. The settings on record: ER-beta-UAS-bla HEK293T viability, CellTiter-Glo luminescence, 16 h; series mostly up to 92.4 µM. A digest of the protocol:
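Luminescent ATP read-out (CellTiter-Glo, 30 min, RT) taken in the same wells as the bla reporter assay. HEK293T ER-beta-UAS-bla cells in 2% charcoal-stripped FBS were exposed to compounds with 1nM E2 for 16 hr at 37C.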

In test [5] the target is Estrogen receptor (Homo sapiens) (UniProt P03372). The test is described as follows: qHTS assay to identify small molecule agonists of the estrogen receptor alpha (ER-alpha) signaling pathway in the presence of an antagonist (AID 1259383; calls by dose curve; further: top concentration of the series differs between compounds; nearly all actives have a fitted effect of over 15% in size). The settings on record: VM7Luc4E2 cells, ERE-luciferase, +ICI-182,780, 22 h; series mostly up to 92.4 µM. Put shortly:
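Luciferase luminescence (ONE-Glo, 30min at room temperature) measured in VM7Luc4E2 cells after 22hr compound exposure at 15 concentrations, with 10.0nM ICI-182,780 final present; cells express endogenous ER-alpha and carry four EREs upstream of luciferase.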

Test [6] in a line: qHTS assay to identify small molecule agonists or antagonists of the thyroid stimulating hormone receptor (TSHR) signaling pathway - wild type cell line counter screen (AID 1259384; calls by dose curve). The conditions noted are these: HEK293 wild type, cAMP HTRF counter-screen, stronger effect = higher value; series mostly up to 92.4 µM. Put shortly:
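Wild-type HEK293 cells were plated 18 h at 37 C/5% CO2, pin-dosed with compound plus Ro20-1724 medium, held 30 min at room temperature, then given cAMP-d2 and anti-cAMP-cryptate; fluorescence was read after 1 h. Fifteen concentrations, triplicate.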

Test [7] concerns the target Thyrotropin receptor (Homo sapiens) (UniProt P16473). The test is described as follows: qHTS assay to identify small molecule antagonists of the thyroid stimulating hormone receptor (TSHR) signaling pathway (AID 1259385; calls by dose curve; further: nearly all actives have a fitted effect of over 20% in size; further: potency means the concentration at half of the fitted maximal effect). The conditions noted are these: TSHR-HEK293 cAMP HTRF, TSH-stimulated antagonist mode; series mostly up to 92.4 µM. A digest of the protocol: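 TSHR-HEK293 cells were plated and held 18 h at 37C/5% CO2, then given compound plus Ro20-1724 and stimulated with TSH at 1.5 ng/mL final. After 30 min at room temperature, cAMP was detected with cAMP-d2/anti-cAMP-cryptate (1 h) by fluorescence.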

Test [8] can be described thus: qHTS assay to identify small molecule agonists of the estrogen receptor alpha (ER-alpha) signaling pathway in the presence of an antagonist - cell viability counter screen (AID 1259386). Further: nearly all actives have a fitted effect of over 30% in size. Further: potency means the concentration at half of the fitted maximal effect. The conditions noted are these: VM7Luc4E2 viability, CellTiter-Fluor fluorescence, 22 h; series mostly up to 92.4 µM. A digest of the protocol: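 Read-out: CellTiter-Fluor fluorescence after 1hr reagent incubation, measured in the same wells as the luciferase readout. VM7Luc4E2 cells were exposed to 15 compound concentrations with 10.0nM ICI-182,780 for 22hr at 37C.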

The target of test [9] is Progesterone receptor (Homo sapiens) (UniProt P06401). The test is described as follows: qHTS assay to identify small molecule agonists of the progesterone receptor (PR) signaling pathway (AID 1346784; calls by dose curve; further: nearly all actives have a fitted effect of over 30% in size). The conditions noted are these: PR-UAS-bla HEK293T, beta-lactamase FRET ratio, 16 h; series mostly up to 92.4 µM. Put shortly: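 Agonist qHTS: compounds pinned onto 3,000 PR-UAS-bla HEK 293T cells per well in charcoal-stripped serum medium, 16hr at 37C, then beta-lactamase activity measured by LiveBLAzer FRET fluorescence after 2 hours at room temperature.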
Sequence of Progesterone receptor (Homo sapiens) (P06401 whole entry, looked up): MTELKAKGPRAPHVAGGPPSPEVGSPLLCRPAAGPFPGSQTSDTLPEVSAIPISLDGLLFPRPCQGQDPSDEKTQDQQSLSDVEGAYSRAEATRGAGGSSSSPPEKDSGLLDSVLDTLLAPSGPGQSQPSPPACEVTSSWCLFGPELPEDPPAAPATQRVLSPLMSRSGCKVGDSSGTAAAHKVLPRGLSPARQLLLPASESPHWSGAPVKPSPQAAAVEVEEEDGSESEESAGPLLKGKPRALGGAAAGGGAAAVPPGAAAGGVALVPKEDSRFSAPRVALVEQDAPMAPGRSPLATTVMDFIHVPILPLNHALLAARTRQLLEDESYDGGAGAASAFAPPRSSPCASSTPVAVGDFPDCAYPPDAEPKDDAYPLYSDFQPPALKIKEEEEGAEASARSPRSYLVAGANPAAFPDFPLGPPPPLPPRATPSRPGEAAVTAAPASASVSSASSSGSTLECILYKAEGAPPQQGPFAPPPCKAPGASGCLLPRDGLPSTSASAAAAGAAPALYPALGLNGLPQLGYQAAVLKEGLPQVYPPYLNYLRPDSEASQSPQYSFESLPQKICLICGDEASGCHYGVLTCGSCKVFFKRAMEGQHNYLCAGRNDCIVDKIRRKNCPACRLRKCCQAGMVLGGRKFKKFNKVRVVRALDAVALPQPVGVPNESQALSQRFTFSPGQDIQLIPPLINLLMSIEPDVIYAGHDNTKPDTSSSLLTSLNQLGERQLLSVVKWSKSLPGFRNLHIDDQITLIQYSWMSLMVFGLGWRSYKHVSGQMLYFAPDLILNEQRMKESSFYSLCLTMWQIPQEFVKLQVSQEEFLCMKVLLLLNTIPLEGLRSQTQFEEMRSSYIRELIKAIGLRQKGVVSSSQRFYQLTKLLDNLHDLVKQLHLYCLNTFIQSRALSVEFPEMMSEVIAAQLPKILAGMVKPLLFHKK

Test [10] has as its target Androgen receptor (Homo sapiens) (UniProt P10275). The test is described as follows: qHTS assay to identify small molecule agonists of the androgen receptor (AR) signaling pathway in the presence of an antagonist (AID 1259381; calls by dose curve; further: nearly all actives have a fitted effect of over 15% in size). The settings on record: MDA-kb2 MMTV-luciferase, AR agonist + nilutamide, 16 h; series mostly up to 92.4 µM. A digest of the protocol:
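Luciferase read-out (ONE-Glo, 30min room temperature) in MDA-kb2 MMTV-reporter cells; agonist mode run in presence of AR antagonist nilutamide, 3.0uM final. Compounds tested as 15-point series, 16hr exposure at 37C, 0% CO2.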

Sequence of Estrogen receptor (Homo sapiens) (P03372 whole entry, looked up): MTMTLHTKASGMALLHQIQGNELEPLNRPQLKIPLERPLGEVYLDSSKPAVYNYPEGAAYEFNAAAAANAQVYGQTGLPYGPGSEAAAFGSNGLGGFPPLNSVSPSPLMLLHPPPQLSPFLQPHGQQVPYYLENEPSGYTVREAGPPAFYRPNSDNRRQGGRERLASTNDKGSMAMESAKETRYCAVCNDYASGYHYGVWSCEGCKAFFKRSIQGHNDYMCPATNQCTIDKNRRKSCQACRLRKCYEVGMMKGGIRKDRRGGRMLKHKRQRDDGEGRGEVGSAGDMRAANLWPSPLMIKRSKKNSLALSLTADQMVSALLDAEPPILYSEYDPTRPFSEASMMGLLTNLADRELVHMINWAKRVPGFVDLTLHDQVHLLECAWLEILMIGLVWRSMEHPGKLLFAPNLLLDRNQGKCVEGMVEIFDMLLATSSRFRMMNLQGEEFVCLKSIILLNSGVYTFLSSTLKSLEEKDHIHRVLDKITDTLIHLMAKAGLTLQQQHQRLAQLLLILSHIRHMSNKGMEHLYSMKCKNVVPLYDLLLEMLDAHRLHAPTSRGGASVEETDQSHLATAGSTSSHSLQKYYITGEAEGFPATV
Sequence of Thyrotropin receptor (Homo sapiens) (P16473 whole entry, looked up): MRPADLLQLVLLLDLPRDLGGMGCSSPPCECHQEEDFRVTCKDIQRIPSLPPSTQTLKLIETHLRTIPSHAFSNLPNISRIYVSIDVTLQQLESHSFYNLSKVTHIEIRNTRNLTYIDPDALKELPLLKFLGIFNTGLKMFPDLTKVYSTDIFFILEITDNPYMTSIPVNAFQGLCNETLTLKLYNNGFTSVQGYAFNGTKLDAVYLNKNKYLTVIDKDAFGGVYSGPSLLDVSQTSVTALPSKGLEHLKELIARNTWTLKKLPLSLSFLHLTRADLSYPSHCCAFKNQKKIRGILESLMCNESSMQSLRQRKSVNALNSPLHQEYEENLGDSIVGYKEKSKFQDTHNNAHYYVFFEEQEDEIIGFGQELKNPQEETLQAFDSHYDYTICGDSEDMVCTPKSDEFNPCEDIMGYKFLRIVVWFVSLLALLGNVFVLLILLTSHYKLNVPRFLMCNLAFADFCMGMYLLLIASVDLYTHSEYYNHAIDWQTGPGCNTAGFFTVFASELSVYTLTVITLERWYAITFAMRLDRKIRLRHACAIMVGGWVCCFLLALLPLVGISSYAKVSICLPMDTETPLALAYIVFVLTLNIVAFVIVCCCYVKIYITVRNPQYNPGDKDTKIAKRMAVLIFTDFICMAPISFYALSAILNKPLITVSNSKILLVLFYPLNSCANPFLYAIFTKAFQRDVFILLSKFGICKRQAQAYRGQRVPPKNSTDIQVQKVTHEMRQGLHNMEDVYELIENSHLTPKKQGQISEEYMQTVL
Sequence of Estrogen receptor beta (Homo sapiens) (Q92731 whole entry, looked up): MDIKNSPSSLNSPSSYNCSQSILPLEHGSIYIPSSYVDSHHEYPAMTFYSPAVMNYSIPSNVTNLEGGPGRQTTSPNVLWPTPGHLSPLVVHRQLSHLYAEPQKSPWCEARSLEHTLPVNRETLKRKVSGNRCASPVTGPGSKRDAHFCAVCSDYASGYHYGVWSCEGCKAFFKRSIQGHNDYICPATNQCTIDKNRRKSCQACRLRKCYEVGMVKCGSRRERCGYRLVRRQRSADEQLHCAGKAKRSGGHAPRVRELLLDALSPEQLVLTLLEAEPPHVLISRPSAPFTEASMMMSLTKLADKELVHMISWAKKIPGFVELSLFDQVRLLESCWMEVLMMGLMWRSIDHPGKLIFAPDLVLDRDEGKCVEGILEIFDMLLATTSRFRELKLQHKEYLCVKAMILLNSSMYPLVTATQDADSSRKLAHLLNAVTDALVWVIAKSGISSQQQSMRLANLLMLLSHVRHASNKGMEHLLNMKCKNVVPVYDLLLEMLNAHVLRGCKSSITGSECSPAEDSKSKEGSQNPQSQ
Sequence of Androgen receptor (Homo sapiens) (P10275 whole entry, looked up): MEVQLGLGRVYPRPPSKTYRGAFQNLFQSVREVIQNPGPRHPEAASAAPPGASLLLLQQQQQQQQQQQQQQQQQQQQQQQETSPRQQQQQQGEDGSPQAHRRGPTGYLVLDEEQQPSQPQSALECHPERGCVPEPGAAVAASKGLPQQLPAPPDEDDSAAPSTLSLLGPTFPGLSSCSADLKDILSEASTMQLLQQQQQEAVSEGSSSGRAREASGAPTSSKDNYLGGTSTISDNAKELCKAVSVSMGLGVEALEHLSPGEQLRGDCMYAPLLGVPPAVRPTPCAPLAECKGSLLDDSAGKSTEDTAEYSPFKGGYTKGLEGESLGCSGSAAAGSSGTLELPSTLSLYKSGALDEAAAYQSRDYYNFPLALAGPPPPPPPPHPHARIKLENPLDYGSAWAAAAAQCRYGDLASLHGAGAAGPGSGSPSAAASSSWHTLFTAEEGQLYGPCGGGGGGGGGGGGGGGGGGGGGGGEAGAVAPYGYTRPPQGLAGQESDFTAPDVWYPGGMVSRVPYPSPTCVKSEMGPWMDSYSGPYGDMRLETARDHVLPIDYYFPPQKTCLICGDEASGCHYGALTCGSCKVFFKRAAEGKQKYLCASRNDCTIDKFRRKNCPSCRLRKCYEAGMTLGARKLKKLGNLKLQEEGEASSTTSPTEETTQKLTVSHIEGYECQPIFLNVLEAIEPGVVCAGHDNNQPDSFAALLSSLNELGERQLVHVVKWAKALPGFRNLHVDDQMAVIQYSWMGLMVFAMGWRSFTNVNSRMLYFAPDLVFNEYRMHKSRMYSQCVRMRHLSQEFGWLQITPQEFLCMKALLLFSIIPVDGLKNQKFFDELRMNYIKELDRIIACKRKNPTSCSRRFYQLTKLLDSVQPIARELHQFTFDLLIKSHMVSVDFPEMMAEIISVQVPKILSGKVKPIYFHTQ

As for `C#CC(O)CCC` (centres undefined), the Potency result in test [1], in test [2], in [3], in test [4], in test [5] and in [7] was “inactive” throughout. The Potency result in test [8] was “inactive”. Also, the outcome in test [6] and in test [9] was inactive.
Consider `CC(C)=CCCC(C)CCOC(=O)C(C)C` (centres undefined), for which the Potency result in [1], in [2], in test [3], in test [4], in test [5] and in [7] was “inactive” each time. In test [8], the Potency result is “inactive”. Besides, the compound was classed as inactive in test [6] and in test [9].
Take `Clc1cc(Cl)c(-c2c(Cl)c(Cl)cc(Cl)c2Cl)cc1Cl`: the Potency result in test [1], in [2], in test [3], in test [10], in [4] and in test [7] was “inactive” in each case. For the same compound, the Potency result in test [8] is “inactive”. Moreover, the result in test [6] and in [9] was inactive.
Regarding `CCN(CC)CCOC(=O)C1(C2CCCCC2)CCCCC1`, the Potency result in [1], in [2], in [10], in [5] and in test [8] was “inactive” in each case. The Potency in [3] is 26.6 µM (active); in test [7], 29.8 µM (active). In addition, the result in test [6] and in test [9] was inactive.
In the case of `CCOCN(C(=O)CS(=O)(=O)O)c1c(C)cccc1CC`, the Potency entry in test [1], in [2], in [3], in test [4], in test [5] and in test [7] was “inactive” in each case. In addition, in test [8], the Potency entry is “inactive”. Besides, the compound was called inactive in test [6] and in test [9].
As to `CC(C)(c1cc(Br)c(OCCO)c(Br)c1)c1cc(Br)c(OCCO)c(Br)c1`, the Potency in test [1] was 4.75 µM (active); in [2], 47.5 µM (active); in test [3] it was 42.3 µM (active); in test [4] it was 53.3 µM (active); in test [8], 53.3 µM (active). Further, the Potency entry in [10] was “inactive”.
On to `CCOC(OCC)C(=O)c1ccccc1`, for which the Potency entry in test [1], in test [2], in [3], in [10], in test [4] and in test [8] was “inactive” throughout. For the same compound, the outcome in test [9] was inactive.
Turning to `CCCCOCC`, the Potency entry in test [1], in [2], in test [3], in test [10], in test [4] and in test [7] was “inactive” in each case. In addition, the Potency result in test [8] is “inactive”. The compound was called inactive in [6] and in test [9].
Turning to `CCCCNc1c(C(=O)OCC)c(C)nc2c1cnn2CC`, the Potency entry in test [1], in test [2], in [3], in test [4], in test [5] and in [7] was “inactive” in each case. Moreover, the Potency entry in test [8] was “inactive”. The outcome in test [6] was inactive.
In the case of `C/C=C/CO`, the Potency result in test [1], in [2], in test [3], in test [4], in test [5] and in [7] was “inactive” in each case. Besides, the Potency result in [8] is “inactive”. In addition, the compound was called inactive in [6] and in [9].
As for `CC1(C)C(=O)N(Br)C(=O)N1Br`, the Potency result in [1], in [2], in test [3], in [10], in test [4] and in test [7] was “inactive” throughout. The Potency result in test [8] is “inactive”. The compound was classed as inactive in [6] and in test [9].
Take `Cc1ccc2ccc3cccc4ccc1c2c34`: the Potency result in test [1], in [2], in test [4], in test [5], in [7] and in test [8] was “inactive” throughout. Besides, in [3], the Potency is 24.3 µM (active). In addition, the result in test [6] was inactive.
Regarding `CC(C)=CCCC(C)O` (centres undefined), the Potency entry in [1], in test [2], in test [3], in test [10], in test [4] and in test [7] was “inactive” in each case. Besides, in test [8], the Potency result is “inactive”. The compound was called inactive in test [6] and in [9].
On to `CCCCCCCC/C=C\CCCCCCCC(=O)OCCOC(=O)CCCCCCC/C=C\CCCCCCCC`, for which the Potency entry in test [1], in test [2], in test [3], in test [4], in test [5] and in test [7] was “inactive” throughout. Further, the Potency entry in test [8] is “inactive”. For the same compound, the compound was called inactive in test [6] and in test [9].
In the case of `Brc1ccccn1`, the Potency entry in [1], in test [2], in test [3], in test [4], in test [5] and in [7] was “inactive” in each case. For the same compound, the Potency entry in [8] is “inactive”. For the same compound, the compound was classed as inactive in test [6] and in [9].
In the case of `CCOC(=O)COc1ccc(C)cc1`, the Potency result in [1], in [2], in [3], in test [4], in [5] and in [7] was “inactive” each time. The Potency result in test [8] was “inactive”. Also, the result in [6] and in test [9] was inactive.
Regarding `CCC(=O)OCCc1ccccc1`, the Potency entry in test [1], in test [2], in [3], in [4], in test [5] and in test [7] was “inactive” throughout. The Potency result in test [8] is “inactive”. Further, the compound was called inactive in [6] and in test [9].
For `O=S(=O)(O)CCCN1CCOCC1`, the Potency result in [1], in [2], in test [3], in test [4], in test [5] and in test [7] was “inactive” in each case. Also, the Potency result in test [8] is “inactive”. Moreover, the compound was classed as inactive in [6] and in [9].
For the compound `Cc1ccc(-n2[nH]c(C)c(N=Nc3cccc(-c4cccc(C(=O)O)c4)c3O)c2=O)cc1C`, the Potency in test [1] is 8.41 µM (active); in [2] it was 29.8 µM (active); in test [3] it was 26.6 µM (active); in [8] it was 29.8 µM (active). Moreover, the Potency result in [10] and in test [7] was “inactive” throughout. Moreover, the compound was classed as inactive in [6] and in test [9].
Take `CCN(CC)CCSC(=O)C(c1ccccc1)c1ccccc1`: the Potency entry in test [1], in test [2], in test [4], in test [5], in [7] and in test [8] was “inactive” each time. The Potency in test [3] is 29.8 µM (active). Further, the result in [6] and in test [9] was inactive.
For the compound `CCOCOCC`, the Potency entry in test [1], in test [2], in test [3], in test [10], in test [4] and in test [7] was “inactive” in each case. Also, in test [8], the Potency entry was “inactive”. Also, the outcome in test [6] and in test [9] was inactive.
Consider `CCCCOC(=O)C(C)CC` (centres undefined), for which the Potency entry in [1], in test [2], in test [3], in test [4], in [5] and in test [7] was “inactive” throughout. In test [8], the Potency entry is “inactive”. The compound was classed as inactive in [6] and in test [9].
For the compound `CN(C)c1ccc(N=Nc2ccccc2C(=O)O)cc1`, the figures for the Potency in [1] and in [2] were 15.4 µM (active) and 68.6 µM (active), respectively. Further, the Potency entry in [3], in test [4] and in test [5] was “inactive” throughout.
As to `Cc1cc(Nc2ccc(O)cc2)ccc1N`, the Potency entry in test [1] and in test [4] was “inactive” each time. In addition, the Potency in test [2] is 24.2 µM (active); in [3] it was 27.2 µM (active); in test [8], 30.5 µM (active). Besides, the outcome in test [9] was inactive.
Turning to `CC[N+](CC)(CC)Cc1ccccc1`, the Potency result in [1], in [2], in test [3], in [4], in test [5] and in [8] was “inactive” throughout. Moreover, the outcome in [9] was inactive.
For the compound `C=CC(=C)CCC=C(C)C`, the Potency entry in test [1], in test [2], in [3], in [4] and in [8] was “inactive” throughout. Besides, in test [9], the result was inactive.
